The target of test [1] is T1, Casein kinase II (Homo sapiens) (UniProt P67870+P68400+P19784). Particulars: at 1 µM.
Test [2] has as its target T1, Casein kinase II (Homo sapiens). As to conditions: at 10 µM.
Test [3] concerns the target Casein kinase II subunit alpha' (Homo sapiens) (UniProt P19784). Particulars: at 1 µM.
The target is the same in test [4]. Particulars: at 10 µM.
Test [5] concerns the target Dual specificity protein kinase CLK2 (Homo sapiens) (UniProt P49760). Particulars: at 1 µM.
Test [6] shares this target. Particulars: at 10 µM.
The target in test [7] is Dual specificity protein kinase CLK3 (Homo sapiens) (UniProt P49761). Particulars: at 1 µM.
Chain of Dual specificity protein kinase CLK3 (Homo sapiens) (P49761 whole entry, looked up): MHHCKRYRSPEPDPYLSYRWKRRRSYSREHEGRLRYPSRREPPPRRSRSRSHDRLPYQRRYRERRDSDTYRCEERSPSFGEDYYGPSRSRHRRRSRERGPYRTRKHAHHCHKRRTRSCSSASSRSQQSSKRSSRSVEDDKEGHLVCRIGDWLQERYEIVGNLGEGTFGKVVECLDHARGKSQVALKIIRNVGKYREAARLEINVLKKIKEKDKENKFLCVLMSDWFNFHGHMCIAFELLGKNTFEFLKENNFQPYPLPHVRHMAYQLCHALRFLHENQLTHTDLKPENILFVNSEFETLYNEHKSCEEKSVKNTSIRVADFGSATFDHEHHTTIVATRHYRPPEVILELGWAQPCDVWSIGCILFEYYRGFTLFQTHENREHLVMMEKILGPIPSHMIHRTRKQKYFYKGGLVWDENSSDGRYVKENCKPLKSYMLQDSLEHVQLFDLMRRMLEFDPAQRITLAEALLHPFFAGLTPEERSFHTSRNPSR
Test [8] shares this target. As to conditions: at 10 µM.
The target in test [9] is Tyrosine-protein kinase CSK (Homo sapiens) (UniProt P41240). As to conditions: at 1 µM.
Chain of Tyrosine-protein kinase CSK (Homo sapiens) (P41240 2-450 limits assumed): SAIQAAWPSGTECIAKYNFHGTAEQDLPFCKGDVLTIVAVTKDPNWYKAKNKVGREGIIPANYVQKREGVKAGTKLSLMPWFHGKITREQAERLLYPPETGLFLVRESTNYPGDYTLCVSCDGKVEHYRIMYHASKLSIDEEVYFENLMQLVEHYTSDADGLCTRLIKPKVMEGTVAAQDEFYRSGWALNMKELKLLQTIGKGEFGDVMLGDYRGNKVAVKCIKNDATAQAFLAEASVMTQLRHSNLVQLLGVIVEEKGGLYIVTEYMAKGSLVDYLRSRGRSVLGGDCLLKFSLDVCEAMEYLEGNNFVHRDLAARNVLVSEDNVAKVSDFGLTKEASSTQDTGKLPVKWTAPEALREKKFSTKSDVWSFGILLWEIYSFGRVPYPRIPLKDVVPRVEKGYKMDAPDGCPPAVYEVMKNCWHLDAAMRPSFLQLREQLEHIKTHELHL
Test [10] shares this target. Particulars: at 10 µM.
Test [11] addresses Calcium/calmodulin-dependent protein kinase type 1 (Homo sapiens) (UniProt Q14012). Particulars: at 1 µM.
Test [12] shares this target. Particulars: at 10 µM.
The target in test [13] is Calcium/calmodulin-dependent protein kinase type II subunit beta (Homo sapiens) (UniProt Q13554). Particulars: at 1 µM.
Chain of Calcium/calmodulin-dependent protein kinase type II subunit beta (Homo sapiens) (Q13554 whole entry): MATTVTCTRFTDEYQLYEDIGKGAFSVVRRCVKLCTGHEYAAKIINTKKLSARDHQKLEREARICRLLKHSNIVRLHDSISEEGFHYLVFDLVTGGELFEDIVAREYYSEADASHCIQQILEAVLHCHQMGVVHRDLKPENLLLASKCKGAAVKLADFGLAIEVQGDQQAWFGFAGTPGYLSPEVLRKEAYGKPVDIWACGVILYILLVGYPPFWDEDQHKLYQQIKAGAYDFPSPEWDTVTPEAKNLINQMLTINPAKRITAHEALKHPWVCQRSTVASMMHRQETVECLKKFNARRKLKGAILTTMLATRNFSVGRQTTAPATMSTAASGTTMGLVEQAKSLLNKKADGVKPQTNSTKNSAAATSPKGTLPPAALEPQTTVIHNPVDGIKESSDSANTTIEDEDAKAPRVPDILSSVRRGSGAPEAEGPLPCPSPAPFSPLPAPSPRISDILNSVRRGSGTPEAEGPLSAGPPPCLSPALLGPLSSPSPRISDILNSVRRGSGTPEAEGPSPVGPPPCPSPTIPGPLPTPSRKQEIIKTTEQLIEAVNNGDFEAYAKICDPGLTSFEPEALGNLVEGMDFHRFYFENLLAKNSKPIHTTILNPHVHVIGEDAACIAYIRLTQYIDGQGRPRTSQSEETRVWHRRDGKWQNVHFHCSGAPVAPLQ
The target is the same in test [14]. As to conditions: at 10 µM.
The target in test [15] is Calcium/calmodulin-dependent protein kinase type II subunit gamma (Homo sapiens) (UniProt Q13555). As to conditions: at 1 µM.
Chain of Calcium/calmodulin-dependent protein kinase type II subunit gamma (Homo sapiens) (Q13555 whole entry): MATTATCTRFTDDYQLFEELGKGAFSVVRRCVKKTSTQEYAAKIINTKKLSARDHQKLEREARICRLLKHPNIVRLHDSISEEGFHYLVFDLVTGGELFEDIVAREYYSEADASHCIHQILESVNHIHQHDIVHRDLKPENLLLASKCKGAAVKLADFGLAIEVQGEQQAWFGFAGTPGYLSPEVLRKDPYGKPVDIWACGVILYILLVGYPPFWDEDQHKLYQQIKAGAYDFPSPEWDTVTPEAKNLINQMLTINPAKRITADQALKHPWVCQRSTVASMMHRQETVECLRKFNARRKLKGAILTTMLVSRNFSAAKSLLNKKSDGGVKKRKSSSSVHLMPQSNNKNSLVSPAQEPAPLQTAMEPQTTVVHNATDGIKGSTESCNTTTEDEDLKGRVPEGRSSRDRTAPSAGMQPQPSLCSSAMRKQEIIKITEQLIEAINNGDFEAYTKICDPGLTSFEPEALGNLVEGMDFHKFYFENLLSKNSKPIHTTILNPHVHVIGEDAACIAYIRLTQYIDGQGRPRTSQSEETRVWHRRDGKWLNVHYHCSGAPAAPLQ
Test [16] has the same target. As to conditions: at 10 µM.
Test [17] concerns the target Calcium/calmodulin-dependent protein kinase type II subunit delta (Homo sapiens) (UniProt Q13557). As to conditions: at 1 µM.
For test [18] the target is unchanged. Particulars: at 10 µM.
Test [19] addresses T2, Calcium/calmodulin-dependent protein kinase type IV (Homo sapiens) (UniProt Q16566).
T2 sequence (whole entry): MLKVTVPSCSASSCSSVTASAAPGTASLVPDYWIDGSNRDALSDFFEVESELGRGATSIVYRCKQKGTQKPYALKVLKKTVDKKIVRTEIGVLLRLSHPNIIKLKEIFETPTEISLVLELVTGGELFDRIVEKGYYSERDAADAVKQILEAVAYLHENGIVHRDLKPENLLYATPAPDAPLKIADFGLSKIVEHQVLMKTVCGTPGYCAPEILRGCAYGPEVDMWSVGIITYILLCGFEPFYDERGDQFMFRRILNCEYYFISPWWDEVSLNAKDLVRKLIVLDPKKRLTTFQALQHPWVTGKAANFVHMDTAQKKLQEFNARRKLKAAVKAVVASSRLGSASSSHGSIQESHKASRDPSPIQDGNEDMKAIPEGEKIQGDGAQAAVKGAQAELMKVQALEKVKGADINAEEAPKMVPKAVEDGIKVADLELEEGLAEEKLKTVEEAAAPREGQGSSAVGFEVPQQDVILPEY
Particulars: at 1 µM.

For test [20], the target named is T2, Calcium/calmodulin-dependent protein kinase type IV (Homo sapiens). Particulars: at 10 µM.

Chain of Dual specificity protein kinase CLK2 (Homo sapiens) (P49760 whole entry, looked up): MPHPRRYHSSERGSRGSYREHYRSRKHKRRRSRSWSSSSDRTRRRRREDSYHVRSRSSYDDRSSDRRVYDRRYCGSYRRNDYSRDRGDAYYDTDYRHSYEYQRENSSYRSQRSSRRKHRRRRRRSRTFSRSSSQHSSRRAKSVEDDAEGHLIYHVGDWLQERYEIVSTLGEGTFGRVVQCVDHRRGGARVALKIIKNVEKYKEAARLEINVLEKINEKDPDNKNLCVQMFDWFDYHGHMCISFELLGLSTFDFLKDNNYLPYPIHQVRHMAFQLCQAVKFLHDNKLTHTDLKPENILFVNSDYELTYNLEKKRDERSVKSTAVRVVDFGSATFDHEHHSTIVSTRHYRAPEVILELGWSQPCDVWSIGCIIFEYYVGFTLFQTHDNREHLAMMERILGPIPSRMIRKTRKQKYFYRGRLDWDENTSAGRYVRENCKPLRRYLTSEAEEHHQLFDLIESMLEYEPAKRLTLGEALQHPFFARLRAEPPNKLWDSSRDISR
Chain of Calcium/calmodulin-dependent protein kinase type II subunit delta (Homo sapiens) (Q13557 whole entry): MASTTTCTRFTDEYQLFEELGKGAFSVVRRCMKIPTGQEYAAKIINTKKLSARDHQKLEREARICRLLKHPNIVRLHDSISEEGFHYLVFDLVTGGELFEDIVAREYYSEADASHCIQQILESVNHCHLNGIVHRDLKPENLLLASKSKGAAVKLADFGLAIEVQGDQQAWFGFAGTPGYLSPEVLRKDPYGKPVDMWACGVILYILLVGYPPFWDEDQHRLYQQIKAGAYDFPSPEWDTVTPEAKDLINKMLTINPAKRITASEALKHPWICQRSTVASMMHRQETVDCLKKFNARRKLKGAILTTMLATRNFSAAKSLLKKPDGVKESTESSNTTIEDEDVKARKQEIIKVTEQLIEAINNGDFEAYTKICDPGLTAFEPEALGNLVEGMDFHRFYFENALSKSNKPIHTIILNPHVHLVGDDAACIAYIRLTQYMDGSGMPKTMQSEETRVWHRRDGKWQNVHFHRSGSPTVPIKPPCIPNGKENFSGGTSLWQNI
T1 sequence (P19784 whole entry, looked up): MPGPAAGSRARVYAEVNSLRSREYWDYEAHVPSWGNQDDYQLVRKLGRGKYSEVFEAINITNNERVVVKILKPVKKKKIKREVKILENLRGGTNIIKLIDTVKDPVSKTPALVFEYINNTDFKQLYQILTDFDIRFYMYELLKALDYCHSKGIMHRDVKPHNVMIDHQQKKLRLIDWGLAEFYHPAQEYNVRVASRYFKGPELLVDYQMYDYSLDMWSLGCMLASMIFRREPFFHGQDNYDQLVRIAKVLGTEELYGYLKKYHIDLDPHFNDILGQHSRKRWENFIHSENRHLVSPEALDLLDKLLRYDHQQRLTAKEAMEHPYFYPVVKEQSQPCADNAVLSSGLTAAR
T1 sequence (P67870 whole entry, looked up): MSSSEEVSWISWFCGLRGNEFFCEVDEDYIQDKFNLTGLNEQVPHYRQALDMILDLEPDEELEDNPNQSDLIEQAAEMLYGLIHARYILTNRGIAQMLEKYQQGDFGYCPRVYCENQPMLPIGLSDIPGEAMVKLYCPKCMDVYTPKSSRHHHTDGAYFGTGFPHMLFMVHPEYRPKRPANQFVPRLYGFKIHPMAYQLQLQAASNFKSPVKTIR
T1 sequence (P68400 whole entry, looked up): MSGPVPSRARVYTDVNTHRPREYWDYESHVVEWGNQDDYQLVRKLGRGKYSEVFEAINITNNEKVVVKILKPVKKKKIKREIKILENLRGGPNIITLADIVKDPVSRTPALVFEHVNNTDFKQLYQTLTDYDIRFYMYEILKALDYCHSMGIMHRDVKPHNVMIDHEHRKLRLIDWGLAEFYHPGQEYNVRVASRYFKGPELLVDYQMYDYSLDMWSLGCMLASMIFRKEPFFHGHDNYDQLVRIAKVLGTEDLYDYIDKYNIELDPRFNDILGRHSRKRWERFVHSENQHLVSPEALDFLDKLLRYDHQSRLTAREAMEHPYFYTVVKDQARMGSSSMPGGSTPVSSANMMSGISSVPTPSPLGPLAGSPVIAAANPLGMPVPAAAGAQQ
Chain of Casein kinase II subunit alpha' (Homo sapiens) (P19784 whole entry, looked up): as the sequence (P19784 whole entry, looked up) above
Chain of Calcium/calmodulin-dependent protein kinase type 1 (Homo sapiens) (Q14012 whole entry, looked up): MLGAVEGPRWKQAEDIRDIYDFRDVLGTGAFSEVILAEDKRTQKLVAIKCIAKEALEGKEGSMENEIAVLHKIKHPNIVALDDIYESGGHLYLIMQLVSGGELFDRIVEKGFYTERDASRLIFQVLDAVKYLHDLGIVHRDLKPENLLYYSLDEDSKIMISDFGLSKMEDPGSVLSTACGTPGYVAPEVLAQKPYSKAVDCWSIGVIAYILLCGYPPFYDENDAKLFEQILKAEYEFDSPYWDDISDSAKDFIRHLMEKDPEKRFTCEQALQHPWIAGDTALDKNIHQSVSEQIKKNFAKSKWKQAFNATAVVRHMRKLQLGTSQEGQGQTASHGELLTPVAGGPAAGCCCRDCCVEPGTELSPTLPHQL

In general, residual activity refers to the signal under treatment as a percentage of the control signal. As for `O=C1NC(=O)/C(=C\c2ccc3nccnc3c2)S1`, the residual activity in test [1] was -13%; in [2] it was -12%; in test [3], -12%; in [4], -5%; in [5] it was 43%; in test [6], 6%. Further, the residual activity in test [7] is 19%; in test [8], -1%; in test [9], 102%; in [10], 99%; in test [11], 109%; in test [12], 80%. Besides, the residual activity is 65% in test [13]; 18% in test [14]; 91% in [15]; 34% in test [16]; 76% in test [17]; 28% in test [18]. Further, the residual activity in test [19] came out at 109%; in test [20], 84%.

For `N#CCCc1ccc2c(c1)-c1[nH]c3ccc([N+](=O)[O-])cc3c1CC(=O)N2`, the residual activity was found to be 54% in [13]; 32% in [14]; 6% in test [15]; 1% in test [16]; 10% in test [17]; 3% in [18].

Consider `Cc1ccc(NC2=CC(=O)c3sc(C)nc3C2=O)cc1`, for which the residual activity in [1] is 100%; in [2] it was 101%; in test [3], 100%; in test [4], 107%; in test [5], 111%; in test [6], 109%. Moreover, the residual activity in test [7] came out at 95%; in [8] it was 88%; in test [9] it was 98%; in test [10] it was 95%; in test [11], 92%; in test [12] it was 74%. Besides, the residual activity came out at 89% in test [13]; 81% in test [14]; 104% in test [15]; 98% in [16]; 95% in test [17]; 98% in [18]. For the same compound, the residual activity in test [19] stood at 113%; in test [20] it was 96%.

In the case of `O=C1Nc2ccccc2/C1=C1/Nc2ccccc2/C1=N\OCCC(O)CO` (configuration not stated), the residual activity was 73% in test [1]; 22% in test [2]; 46% in test [3]; 3% in test [4]; 2% in test [5]; 4% in test [6]. Moreover, the residual activity in test [7] was 58%; in [8] it was 25%; in [11], 64%; in test [12] it was 15%; in [13] it was 27%; in test [14] it was 4%. Further, the residual activity came out at 6% in test [15]; 0% in test [16]; 6% in test [17]; 1% in test [18]; 15% in test [19]; 9% in test [20].

As for `c1ccc(-c2n[nH]c3c2oc2ccccc23)cc1`, the residual activity in test [1] is 86%; in test [3], 119%; in [4], 94%; in test [5] it was 91%; in [6], 80%; in [7], 86%. Further, the residual activity in test [8] was 14%; in [11], 115%; in [12] it was 136%; in [13] it was 87%; in [14] it was 36%; in [15], 81%. Besides, the residual activity in test [16] was 25%; in test [17], 79%; in test [18], 22%; in [20] it was 90%.

With `COc1cc2ncnc(Nc3ccc(Oc4ccccc4)cc3)c2cc1OC`, the residual activity came out at 93% in [1]; 100% in test [2]; 114% in test [3]; 108% in test [4]; 108% in [5]; 106% in test [6]. Besides, the residual activity in test [7] was 82%; in [8], 99%; in [9], 12%; in test [10], 3%; in test [11] it was 102%; in test [12], 76%. For the same compound, the residual activity in [13] was determined as 88%; in [14] it was 84%; in test [15] it was 102%; in test [16] it was 102%; in test [17], 105%; in [18] it was 111%. In addition, the residual activity in test [19] was found to be 103%; in test [20], 104%.

For `Cc1cc2ncc(-c3ccccc3)nc2cc1C`, the residual activity in test [6] amounted to 98%; in [7] it was 98%; in [8], 96%; in test [12] it was 89%; in [13], 101%; in test [14], 92%. In addition, the residual activity turned out to be 94% in test [16], 81% in [18], 108% in [19] and 100% in [20].

For the compound `CN(C)CCCn1cc(C2=C(c3c[nH]c4ccccc34)C(=O)NC2=O)c2ccccc21`, the residual activity in [1] was 107%; in test [2], 101%; in test [4], 104%; in test [5], 14%; in [6] it was 2%; in test [7], 66%. Moreover, the residual activity is 21% in test [8]; 122% in [9]; 100% in test [10]; 89% in [11]; 49% in test [12]; 63% in test [13]. Further, the residual activity in test [14] was 18%; in [15], 28%; in test [16] it was 6%; in test [17] it was 16%; in test [18] it was 5%; in test [19] it was 88%. The residual activity in [20] was 45%.

On to `O=c1cc(-c2cccc3c2Sc2ccccc2S3)oc(N2CCOCC2)c1`, for which the residual activity turned out to be 106% in [1]; 109% in [2]; 107% in test [3]; 104% in test [4]; 104% in test [5]; 92% in test [6]. Also, the residual activity in [7] came to 100%; in test [8], 87%; in test [9], 103%; in [10], 99%; in test [11], 113%; in [12] it was 87%. The residual activity in test [13] came out at 96%; in test [14], 82%; in test [15], 101%; in [16], 85%; in test [17], 96%; in test [18], 84%. In addition, the residual activity in test [19] was 114%; in [20], 98%.

As to `COc1cc2ncnc(Nc3ccc(NC(=O)c4ccccc4)cc3)c2cc1OC`, the residual activity was found to be 98% in [1]; 111% in test [2]; 110% in test [3]; 107% in test [4]; 107% in test [5]; 82% in test [6]. The residual activity in test [7] came to 83%; in test [8], 39%; in [10] it was 92%; in test [11], 99%; in test [12], 41%; in test [13], 102%. The residual activity came out at 94% in test [14], 108% in test [17], 91% in test [18] and 95% in test [20].

Consider `O=Nc1c(-c2c(O)[nH]c3ccccc23)[nH]c2ccccc12`, for which the residual activity in [1] came to 112%; in test [2] it was 78%; in test [3], 102%; in test [4] it was 58%; in [5] it was 14%; in test [6], 4%. Also, the residual activity in test [7] came out at 79%; in test [8] it was 54%; in test [9] it was 101%; in test [10], 78%; in [11] it was 72%; in test [12], 21%. In addition, the residual activity in test [13] was found to be 33%; in test [14] it was 11%; in test [15], 12%; in [16], 1%; in [17] it was 10%; in test [18] it was 2%. Moreover, the residual activity came out at 66% in [19] and 10% in [20].

Turning to `Cc1cncc2cccc(S(=O)(=O)N3CCCN(C(=O)CN)C[C@H]3C)c12`, the residual activity in test [3] is 128%; in [4] it was 98%; in [7], 76%; in test [8] it was 98%; in test [11], 97%; in [12], 63%. For the same compound, the residual activity stood at 76% in [13]; 49% in test [14]; 95% in test [15]; 64% in test [16]; 98% in test [17]; 60% in test [18]. The residual activity in test [19] is 91%; in test [20] it was 22%.

As to `O=[N+]([O-])c1ccc(-c2nc(-c3ccc(F)cc3)c(-c3ccncc3)[nH]2)cc1`, the residual activity was 100% in test [1]; 108% in test [2]; 114% in test [3]; 114% in test [4]; 122% in test [5]; 107% in [6]. Besides, the residual activity in [7] came out at 89%; in test [8], 87%; in test [9] it was 108%; in test [10], 105%; in test [11], 113%; in [12] it was 81%. Besides, the residual activity in test [13] was 102%; in [14], 92%; in test [17], 113%; in [18], 99%; in test [19] it was 101%; in test [20], 92%.
